Our source for the inhibition values is PubChem BioAssay AID1619 (SRMLSC, 2009).

SMILES strings stand for the structures. About 830 (0.38%) of roughly 220,000 compounds were called active.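 Rule for the calls: active = compound inhibiting the enzyme by more than half at any dose during confirmatory dose-response retesting; inconclusive = strong single-dose inhibitors picked by rank but not retested; inactive = the rest.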 These entries were drawn from the full list. Potency and affinity values are given separately.

Sequence of Leucine aminopeptidase (Plasmodium falciparum (isolate 3D7)) (Q8IL11 whole entry, looked up): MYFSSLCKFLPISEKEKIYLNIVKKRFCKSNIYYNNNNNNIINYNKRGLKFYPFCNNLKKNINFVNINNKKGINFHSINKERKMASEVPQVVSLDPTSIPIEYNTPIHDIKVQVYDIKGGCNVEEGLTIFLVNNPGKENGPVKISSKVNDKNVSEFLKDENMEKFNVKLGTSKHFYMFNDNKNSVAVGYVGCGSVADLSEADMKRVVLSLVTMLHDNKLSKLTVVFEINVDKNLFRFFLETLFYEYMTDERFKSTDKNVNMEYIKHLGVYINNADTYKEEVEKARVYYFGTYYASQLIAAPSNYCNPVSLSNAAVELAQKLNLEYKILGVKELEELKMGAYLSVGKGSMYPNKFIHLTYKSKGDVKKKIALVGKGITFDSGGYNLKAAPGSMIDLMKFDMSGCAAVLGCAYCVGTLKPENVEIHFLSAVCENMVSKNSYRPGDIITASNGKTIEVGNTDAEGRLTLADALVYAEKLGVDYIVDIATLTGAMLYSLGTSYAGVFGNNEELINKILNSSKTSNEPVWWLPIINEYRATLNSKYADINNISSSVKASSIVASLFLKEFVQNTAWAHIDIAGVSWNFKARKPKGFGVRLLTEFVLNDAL

This assay concerns the target Leucine aminopeptidase (Plasmodium falciparum (isolate 3D7)) (UniProt Q8IL11). The assay can be described thus: P. falciparum M17LAP inhibitors, primary screen, biochemical, fluorogenic H-Leu-NHMec substrate, 1536-well (AID 1619).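 Note: plate controls were full reaction with DMSO carrier for no effect and no enzyme background for full effect.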 As to conditions: recombinant M17LAP, H-Leu-NHMec fluorogenic kinetic assay; at 30 µM; hits give high values.
A word on the inhibition: it is the relative decrease from the control value, in per cent. Take `CN(C)c1ccc(NC(=S)N2CCN(c3ncc(C(F)(F)F)cc3Cl)CC2)cc1`: the inhibition was -0.82% (inactive).
Regarding `COc1ccccc1N1CCN(CC(=O)Nc2ccc(-n3cnnn3)cc2)CC1`, the inhibition was -1.4% (inactive).
Under `O=c1cc(N2CCOCC2)[nH]c(=O)n1C1CCCCC1` stands 8.33% (inactive); under `CC(C)c1nc(-c2c(N)n(C)c(=O)n(C)c2=O)sc1C(=O)C(C)(C)C`, -3.01% (inactive).
The value for `O=C(c1cc(-c2ccc3c(c2)OCO3)on1)N1CCOCC1` was -10.2% (inactive); that for `Cc1ccc(NC(=O)Nc2ccc(F)cc2)nc1` was 3.7% (inactive).
Turning to `CCC(=O)N1CCN(c2ccc(NC(=O)c3ccc([N+](=O)[O-])o3)cc2Cl)CC1`, the inhibition was 3.55% (inactive).
The value for `CCOC(=O)N1CCN(C(=O)Nc2cccc3ccccc23)CC1` was 23.7% (inactive).
Turning to `Fc1cccc(CSc2ccc3nnc(-c4cccnc4)n3n2)c1`, the inhibition was 21.3% (inactive).
The value for `O=C(NC(=S)Nc1ccccc1O)c1ccc(-c2ccc(Cl)cc2)o1` was 1.04% (inactive); that for `COc1ccccc1NC(=S)NC(=O)c1ccc(-c2ccc(Cl)cc2)o1` was 4.34% (inactive).
With `Cc1ccc(OCC(=O)Nc2ccc(N(C)C)cc2)cc1`, the inhibition was -2.19% (inactive).
`COc1ccc(-n2c(C(C)n3nc(C)c([N+](=O)[O-])c3C)n[nH]c2=S)cc1` (configuration not stated): the inhibition is 31.2% (inactive).
As to `Cc1cccc(-c2n[nH]c(=S)n2-c2ccccc2)c1[N+](=O)[O-]`, the inhibition was 0.12% (inactive).
In the case of `Cc1ccc(NC(=S)NC(C)(C)C)c([N+](=O)[O-])c1`, the inhibition was -4.98% (inactive).
With `O=C(O)C1CCCCC1C(=O)NCCc1ccccc1` (configuration not stated), the inhibition is 32.3% (inactive).
The value for `O=C(O)[C@H]1CCCC[C@H]1C(=O)NCCc1ccccc1` was 36.3% (inactive); that for `COc1ccc(CNC(=O)C2CCNCC2)cc1` was -2.52% (inactive).
Under `CC1=C(C)CC(C(=O)NCc2ccc3c(c2)OCO3)C(C(=O)O)C1` (configuration not stated) stands 45.8% (inactive); under `CCC(c1nnnn1Cc1cccs1)N1CCN(C(=O)c2ccco2)CC1` (configuration not stated), 16.8% (inactive); under `COc1ccc(CC(=O)O/N=C(\N)c2ccncc2)cc1`, -0.41% (inactive).
The value for `COc1ccc(-n2nc(C(=O)N3CCN(Cc4ccc5c(c4)OCO5)CC3)c3ccccc3c2=O)cc1` was 6.93% (inactive); that for `Cc1nc(Nc2ccc(S(=O)(=O)N3CCCCC3C)cc2)c2nnn(Cc3ccccc3)c2n1` (configuration not stated) was 9.37% (inactive).
Consider `COc1ccc(NC(=O)c2ccc(NCCN3C(=O)CCC3=O)c([N+](=O)[O-])c2)cc1`, for which the inhibition was 4.32% (inactive).
`COC(=O)c1ccccc1NC(=O)CSc1nc(O)c(-c2ccccc2)c(=O)[nH]1`: the inhibition is 5.3% (inactive).
The value for `O=C(O)C(Cc1ccccc1)N1Cc2ccccc2C1=O` (configuration not stated) was -1.49% (inactive).
The value for `CSCC[C@@H](C(=O)O)N1Cc2ccccc2C1=O` was 5.39% (inactive).
Consider `CCN(Cc1ccccc1)C(=O)Cn1c(=O)n(CC(=O)NCc2ccco2)c(=O)c2sccc21`, for which the inhibition is -1.64% (inactive).
Under `CCN(C(=O)CSc1nnc2ccccn12)c1c(N)n(Cc2ccccc2)c(=O)[nH]c1=O` stands 12.8% (inactive); under `N#C/C(=C\c1ccc(Cl)cc1)c1nc2ccccc2o1`, 8.5% (inactive); under `COc1ccc(/C=C(\CC(=O)O)c2nc3ccccc3o2)cc1`, 48.7% (inactive).
Take `COc1ccc(/C=C/C(=O)NCCC(=O)N2CCCN(C)CC2)cc1`: the inhibition was 0.13% (inactive).
The value for `Fc1ccccc1Nc1nc(-c2ccncc2)nc2ccccc12` was 0.48% (inactive).
The value for `Cc1cc(C(=O)NC(Cc2ccccc2)C(=O)O)c(C)o1` (configuration not stated) was -7.27% (inactive); that for `CSCCC(NC(=O)c1cc(C(C)(C)C)oc1C)C(=O)O` (configuration not stated) was 20.9% (inactive).
The value for `O=C(C[n+]1ccc(/C=N/O)cc1)N(Cc1ccccc1)Cc1ccccc1` was 4.35% (inactive); that for `COCCNC(=O)C(C)OC(=O)c1cc2sccc2n1C` (configuration not stated) was 3.75% (inactive); that for `Cn1cnnc1Sc1nc2ccccc2nc1NS(=O)(=O)c1ccccc1` was 53.8% (inactive).
With `CC(=O)Nc1ccc(S(=O)(=O)Nc2nc3ccccc3nc2Sc2nncn2C)cc1`, the inhibition is -11.7% (inactive).
The value for `Cc1[nH]n(-c2cccc3ccccc23)c(=O)c1/C=N/NC(=O)c1cccc([N+](=O)[O-])c1` was 11.1% (inactive); that for `CCSc1nnc(NC(=O)C2CC2c2ccccc2)s1` (configuration not stated) was 15% (inactive); that for `CCSc1nnc(NC(=O)C2CCCCC2)s1` was 1.5% (inactive).
`CCSc1nnc(NC(=O)NC2CCCCC2)s1`: the inhibition is -14.6% (inactive).
Under `CCSc1nnc(NC(=O)C2CCCCC2C(=O)O)s1` (configuration not stated) stands 48.8% (inactive).
The value for `CCOC(=O)c1cc(NC(=O)N(CC)C2CCCCC2)c(C)nc1C` was 1.12% (inactive); that for `Cc1cc(C)cc(NC(=O)CSc2nc3c(c(=O)[nH]2)CN(Cc2ccc(F)cc2)CC3)c1` was 13.5% (inactive); that for `Cc1ccc(NC(=O)CSc2nc3c(c(=O)[nH]2)CN(Cc2ccc(F)cc2)CC3)cc1C` was -0.17% (inactive).
Under `CSc1nc(=O)n(-c2ccccc2)c(C)c1C(C)=O` stands 2.84% (inactive); under `COc1cccc(NC(=S)N(CCCN2CCCC(C)C2)Cc2cccs2)c1` (configuration not stated), -0.27% (inactive).
As for `CCOC(=O)c1c(-c2ccccc2)oc2ccc(O)c(CN(C)C)c12`, the inhibition is -6.67% (inactive).
In the case of `CCOC(=O)Nc1c2ccccc2nc2ccccc12`, the inhibition was -87.5% (inactive).
As to `COc1ccc(CCNC(=O)C2CC(=O)N(CCc3ccc(C)cc3)C2)cc1OC` (configuration not stated), the inhibition is 5.63% (inactive).
The value for `CCCn1c(SCC(=O)NC2CCCc3ccccc32)n[nH]c1=O` (configuration not stated) was -0.96% (inactive); that for `C=CCn1c(N)c(C(=O)N2CCN(C)CC2)sc1=S` was 14% (inactive); that for `O=C(O)c1ccc(S(=O)(=O)Nc2ccc(O)c(Sc3nc4ccccc4s3)c2)cc1` was 40.7% (inactive).
On to `O=C(O)c1cccc(S(=O)(=O)Nc2ccc(O)c(Sc3nc4ccccc4s3)c2)c1`, for which the inhibition was 42.9% (inactive).
Under `CCOc1ccc(NC(=O)Nc2nnc(CC)s2)cc1` stands 9.94% (inactive); under `COc1cccc(Nc2ccc(Nc3cccc(OC)c3)nn2)c1`, -1.13% (inactive).
For the compound `COc1cccc(Nc2nc3ccc(OC)cc3s2)c1`, the inhibition was 14.2% (inactive).
Under `CCOc1ccc(Nc2nc3ccccc3c(=O)s2)cc1` stands 4.25% (inactive); under `O=C(CSc1ccc(Cl)cc1)N1CCC(c2nc3ccccc3s2)CC1`, 1% (inactive); under `CCn1c(SCC(=O)N(C)c2c(N)n(Cc3ccccc3)c(=O)[nH]c2=O)nc2ccccc21`, -11.8% (inactive).
Regarding `Cc1c(C(=O)NCc2ccccc2)c(-c2ccccc2)nn1-c1ccccc1`, the inhibition was 6.71% (inactive).
Under `O=C(COc1ccccc1Cl)N1CCN(c2ncccn2)CC1` stands 5.76% (inactive); under `O=C(O)CSc1nc(C(F)(F)F)cc(=O)n1-c1ccccc1`, -6.87% (inactive); under `COCCCNC(=O)c1ccc(Cn2c(=O)c3ccccc3n(CC(=O)NCc3ccco3)c2=O)cc1`, -3.96% (inactive).
For `CCN(CC)c1ccc(NC(=O)CSc2nc3ccccc3c(=O)n2-c2cc(S(=O)(=O)N(C)C)ccc2C)cc1`, the inhibition was -13% (inactive).
As for `Clc1ccccc1Nc1ncnc2c1nnn2Cc1ccccc1`, the inhibition was 5.79% (inactive).
The value for `CC(=O)Oc1ccc(C(=O)[C@H]2[C@H]3C(=O)N(c4ccc(C)cc4)C(=O)[C@H]3[C@@H]3C=CC=NN32)cc1` was 14.6% (inactive); that for `c1ccc(CNc2ncnc3nc[nH]c23)cc1` was 45.1% (inactive); that for `COc1ccccc1CNc1ncnc2nc[nH]c12` was 6.16% (inactive).
Regarding `COc1cc2c(cc1OC)CN(C(=S)Nc1ccc(Cl)cc1)CC2`, the inhibition is 1.81% (inactive).
Under `CC1CN(C(=O)N2CCOCC2)CCN1C(=O)N1CCOCC1` (configuration not stated) stands -0.08% (inactive).
On to `CCOC(=O)c1cc(-c2csc(-c3ccc(C(F)(F)F)cc3)n2)on1`, for which the inhibition was -0.99% (inactive).
As for `O=C(NCCCO)/C(=C\C=C\c1ccccc1)NC(=O)c1ccccc1Cl`, the inhibition is 18.5% (inactive).
Take `C=CCNC(=O)/C(=C\C=C\c1ccccc1)NC(=O)c1ccccc1Cl`: the inhibition is -0.22% (inactive).
In the case of `CCc1ccc(C(=O)CSc2nc3cc(S(=O)(=O)N4CCOCC4)ccc3n2CC)cc1`, the inhibition is 16.6% (inactive).
Turning to `O=C(CCSc1ccccc1)NCCSCc1ccco1`, the inhibition is 22.2% (inactive).
Turning to `Cc1oc2c(C)c(O)ccc2c(=O)c1-c1nncn1-c1ccccc1`, the inhibition was 5.69% (inactive).
Under `CCOC(=O)c1oc2c(C)c(O)ccc2c(=O)c1-c1nncn1-c1ccccc1` stands 17.4% (inactive); under `CSc1cccc(NC(=O)C2CCN(S(=O)(=O)c3ccc(F)cc3)CC2)c1`, -0.52% (inactive); under `COc1cccc(C(=O)NCC2CCN(c3ccc(S(=O)(=O)N4CCOCC4)cc3)CC2)c1`, 4% (inactive).
Under `CN(C)S(=O)(=O)c1ccc(C(=O)NC(=O)CSc2ccccc2)cc1` stands 6.97% (inactive); under `C/C(=N\NC(=O)C1=NNC(=O)C1C)c1cccs1` (configuration not stated), 24.2% (inactive); under `CC1=NNC(=O)C1CC(=O)N/N=C/c1ccncc1` (configuration not stated), -2.88% (inactive).
Under `CC1=NNC(=O)C1CC(=O)N/N=C/c1cccs1` (configuration not stated) stands 5.62% (inactive); under `CC1=NNC(=O)C1CC(=O)N/N=C/c1ccc(C)o1` (configuration not stated), 5.16% (inactive); under `Cc1ccc(/C=C/C(=O)NCCCc2ccccc2)cc1`, -0.31% (inactive).
For `CCc1ccccc1NC(=O)CC1S/C(=N\c2nccs2)N(CC)C1=O` (configuration not stated), the inhibition was 0.04% (inactive).
The value for `COc1ccc2cc(C)c(SCC(=O)Nc3cc(C)on3)nc2c1` was -7.8% (inactive); that for `CCc1cc2cc3c(cc2nc1SCC(=O)Nc1nccs1)OCO3` was -1.06% (inactive).
`CCc1cc2ccc(C)cc2nc1SCC(=O)Nc1c[nH]c(=O)[nH]c1=O`: the inhibition is 21.2% (inactive).
Turning to `COc1cc(NC(=O)CSc2nnc3c(C)cc4c(C)ccc(C)c4n23)c(C(=O)O)cc1OC`, the inhibition was 3.38% (inactive).
For the compound `CCc1cc2ccc(C)cc2nc1SCC(=O)Nc1cc(C)on1`, the inhibition was -2.5% (inactive).
Under `CCc1cc2cc3c(cc2nc1SCC(=O)Nc1cc(C)on1)OCO3` stands 7.57% (inactive); under `Cc1ccc2cc(C)c(SCC(=O)Nc3ccc(S(=O)(=O)N4CCCC4)cc3)nc2c1`, -14.9% (inactive).
Under `CCc1ccc2c(c1)cc(C)c1nnc(SCC(=O)Nc3cc(OC)c(OC)cc3C(=O)O)n12` stands 7.71% (inactive).
